Assay results as given in ChEMBL document CHEMBL4513216, “Probing the Open Global Health Chemical Diversity Library for Multistage-Active Starting Points for Next-Generation Antimalarials” (ACS Infect Dis, 2020).
Among all 65,000 compounds or so, about 2,100 (3.2%) showed an effect of 50% or more. The median lay at about -52%. Shown is part of a subset that was picked to be rich in strong results.

Each compound was assayed on Plasmodium falciparum (assay: Screen against P. falciparum Asexual Blood Stage (ABS), at 5uM). Details: tested at 5 uM.
Type: functional, Dd2

Row | Compound | INHIBITION [%]
1 | O=C(NCCn1ccnc1)N1CCCC1c1ccncc1 (centres undefined) | -10
2 | CCN1CCN(c2ccc(F)cc2C(C)NCc2nc(C)no2)CC1 (centres undefined) | 7.98
3 | CC(C)c1ncc2c(n1)CN(c1ncnc3[nH]ccc13)CC2 | 4.74
4 | Cn1cc(C[C@H]2[C@H](O)CCN2Cc2ccc(F)cc2)cn1 | 6.42
5 | CCCOCCN1CCC2(CC1)CC(=O)N(Cc1cc(F)cc(F)c1)C2 | 38.7
6 | CN1CCC(c2cncc(-c3cccc(Cl)c3)n2)CC1 | 54.5
7 | Cc1nc(-c2cc(F)c3c(c2)CC(CN)O3)c[nH]1 (centres undefined) | 53.7
8 | NCC(=O)N1CCCC1c1nccnc1Nc1ncccn1 (centres undefined) | -91.6
9 | CCOCC(=O)N1C[C@@H]2CC[C@H](Oc3ccccc3)[C@@H]2C1 | -68.1
10 | Cc1cccc(C(C(=O)N(C)Cc2ccon2)N(C)C)c1 (centres undefined) | -2.4
11 | O=C(c1cccs1)N1CCCC2(COCCN(c3cccnc3)C2)C1 (centres undefined) | 4.74
12 | Cc1ccccc1-c1noc(CN2CCn3c(nnc3C3CC3)C2)n1 | 51.7
13 | CC(C)NC(=O)CN1CCC(c2cccc(F)c2)C1 (centres undefined) | 54.9
14 | O=C(O)c1ccnc(SCC(F)(F)F)c1 | -13.4
15 | COCC1CN(c2ncccn2)Cc2cnn(CC3CC3)c21 (centres undefined) | -16.5
16 | NCc1ccccc1Sc1ccc(O)cc1 | 56.7
17 | Cc1cc(Oc2ccccc2)nc(C2CCCCN2)n1 (centres undefined) | -17.4
18 | Cc1cc(CN(C)C2CCCN(Cc3noc(C)n3)C2)no1 (centres undefined) | -90.9
19 | COc1cccc(OC)c1-c1ccnc2cc(CC(=O)NC(C)C)nn12 | -158
20 | Brc1cc2c(cc1CN1CCC(N3CCCCC3)CC1)OCCO2 | 61.5
21 | COCCN(CC1CCCN(C2Cc3ccccc3C2)C1)C(=O)COC (centres undefined) | 39.5
22 | CCC(=O)N1CCN(c2ncnc3c(C)nn(C)c23)CC1 | -52.3
23 | Cc1ccc(S(=O)(=O)N2Cc3c(CN(C)C)nn(C)c3C2)cc1 | 42.8
24 | Cc1ncccc1NC(=O)c1nc2c(n1C)CCN(C(=O)C1CC1)C2 | -117
25 | Cc1ccc(-c2cn[nH]c2C2CCCN(c3cnccn3)C2)cc1 (centres undefined) | -28
26 | Cc1cccn2cc(C(=O)N3CCCN(CC4CC4)C(C(C)C)C3)nc12 (centres undefined) | -26.5

Row | Compound | INHIBITION [%]
27 | COc1ccccc1N1CCC(NCc2c(C)noc2C)C1 (centres undefined) | 28.4
28 | c1cc(CN2C[C@@H]3OCCN(CC4CC4)[C@@H]3C2)n[nH]1 | 7.58
29 | COc1ccc(CN2C[C@@H]3OCCN(CCN(C)C)[C@@H]3C2)cc1 | 66.9
30 | COc1cccc(CNC(Cc2cccs2)c2nc(C)c(C)s2)c1OC (centres undefined) | -80.8
31 | CCOc1ccc(OCC)c(NCc2cc(C)on2)c1 | -105
32 | CC(C(=O)N1CCN(Cc2ccc(C#N)cc2)CC1)n1ccnc1 (centres undefined) | -162
33 | CCC(CN1CCCC1)NC(=O)Cc1c(C)[nH]c2cc(C)cc(C)c12 (centres undefined) | 61.6
34 | Cc1ccc(N2CC[C@@H]3[C@@H]2CCN3C(=O)Cc2ccsc2)nn1 | -93.9
35 | COc1ccc(-c2ccnc(C3CCNCC3)c2)cc1 | 30.9
36 | COc1ccc(C(O)CN2CC(n3cc(C)cn3)C2)cc1 (centres undefined) | 22
37 | Cc1ccc(NC(=O)CC2NC(N3CCc4ccccc43)=NC2=O)cc1 (centres undefined) | -135
38 | c1cnn(Cc2cnc3n2CCN(CC2CCCCC2)C3)c1 | 4.97
39 | Cc1[nH]c2ccccc2c1-c1ccnc(N[C@H](CO)CC(C)C)n1 | 51.9
40 | COC(=O)c1cccc(C(=O)N(CCC#N)CC(C)(C)C)c1 | -61.6
41 | COc1c(CNCc2cccnc2N2CCN(C)CC2)c(C)nn1C | -95.3
42 | CCn1cc(CN2CCN(Cc3cc(C)cc(C)c3)C(=O)C2)cc1C#N | 68.4
43 | CCC(C(=O)N1CCS(=O)(=O)CC1)n1cccn1 (centres undefined) | -77.5
44 | CCc1nc(C2CCCN2Cc2nc3ccccc3o2)no1 (centres undefined) | -23.2
45 | COCC1COCCC12CCN(S(=O)(=O)c1ccc(C)cc1)CC2 (centres undefined) | -71.5
46 | COc1ccc(CN2CCC3(CCN(c4cccnc4)C3=O)C2)cc1 (centres undefined) | -23.2
47 | CC(C)n1nc2c(cc1=O)CN(c1ncnc3ccsc13)CC2 | -31
48 | COCC1(Nc2nc(C)nc3c2cnn3C)CCCC1 | -142
49 | Cn1cc(CN2C[C@H]3CCC[C@@]3(COCC3CC3)C2)cn1 | 54.1
50 | O=C1N(Cc2ccc(F)cc2)CCCC12CCN(C1CCSCC1)C2 (centres undefined) | 9.56
51 | CCn1nc2c(cc1=O)CN(Cc1nc(-c3cccs3)no1)CC2 | 20.5
52 | Cc1ccc2c(c1)OCCCC2NC1CCN(C)CC1 (centres undefined) | 50.3

Row | Compound | INHIBITION [%]
53 | COc1ccc(Oc2cncc(C3CCCN3C(C)=O)n2)cc1 (centres undefined) | -40.9
54 | COCc1nc(CNC(=O)C(C)n2ccnc2C(C)C)no1 (centres undefined) | -14.3
55 | Cc1cc(C)nc(N2CCCC(c3nccn3CCCN(C)C)C2)c1 (centres undefined) | 51.7
56 | c1csc(C(CNCc2cccc3c2OCO3)N2CCOCC2)c1 (centres undefined) | 40.2
57 | COCC(c1cccc(C(F)(F)F)c1)N(C)C(=O)c1cnccn1 (centres undefined) | 48.8
58 | Cc1cc(N2CCC(c3ncc[nH]3)CC2)c2ccccc2n1 | 62.6
59 | NCCc1nc(N(Cc2nccs2)C2CC2)c2ccccc2n1 | -53.9
60 | Cn1cc(CN2CCCCC2c2ccc(-c3cccc(F)c3)nc2)cn1 (centres undefined) | 2.27
61 | FC(F)c1nnc2ccc(N3CCC4(CCOC4)C3)nn12 (centres undefined) | -52.7
62 | OC[C@H]1CN(C2Cc3ccccc3C2)C[C@H]1CN1CCC(O)CC1 | 15.1
63 | Cc1oc(-c2ccco2)nc1CN1CCCC(Cn2cncn2)C1 (centres undefined) | 56.4
64 | Cc1cc2c(cc1NC(=O)NC(C)(C)C)OCO2 | -23.5
65 | OC1(CNCc2ccc(F)c(C(F)(F)F)c2)CCOC1 (centres undefined) | -1.68
66 | CC(C)(C)NC(=O)Cn1c(=O)n(Cc2ccco2)c2ncccc21 | -56.2
67 | Cc1cccc(CN2C(=O)CCC23CCN(Cc2ccoc2)CC3)n1 | -81
68 | CC(C)(C)C(N)C1=NC(=C2N=CN=N2)NO1 (centres undefined) | -49.9
69 | N#CCCN(C(=O)CN1CCCC1c1cccs1)c1ccccc1F (centres undefined) | 40
70 | CC(C)N(C)CC(=O)NCc1ccccc1N1CCN(C)CC1 | 43.8
71 | CCc1nc2c(s1)C(N(C)C(=O)c1csnn1)CCC2 (centres undefined) | -32.3
72 | CC(C)N(Cc1ccc(C(=O)O)o1)C(C)C | -21.6
73 | c1ccc(-c2cnc(CN3CCn4c(nnc4C4CC4)C3)o2)cc1 | -8.02
74 | COc1cc(CNc2cnn(C)c2)cc2c1OCCO2 | -181
75 | O=C(NCc1ccco1)c1cccc(C(=O)NCc2ccco2)n1 | -31
76 | Cc1nc(CN2CCCC(CCc3ccccc3F)C2)c[nH]1 (centres undefined) | 36.5
77 | COc1c(CNC2CCc3cc(F)ccc32)c(C)nn1C (centres undefined) | 28.1
78 | COc1ccc(CNC2CCN(c3ccccc3)C2)cc1O (centres undefined) | 40.9

Row | Compound | INHIBITION [%]
79 | CN1CCCN(c2nc3c(cnn3C(C)(C)C)c(=O)[nH]2)CC1 | -12.6
80 | CCn1nnc2c1C(COCC(=O)N(C)C)CN(Cc1ccoc1)C2 (centres undefined) | -97.7
81 | CN1CCN(c2nccc(-c3cncnc3C3CCCCC3)n2)CC1 | 62.3
82 | COc1cccc(CN2CC[C@H]3[C@@H](C2)[C@H](c2ccsc2)CN3C(C)=O)c1 | 54.8
83 | Cn1ccnc1CNCCNc1ncc(Cl)cc1Cl | 41.8
84 | COc1ccccc1C1(CNc2snc(Cl)c2C#N)CCOCC1 | 27
85 | Cc1cc(N(Cc2ccccc2F)C2CC2)n2nc(C(F)(F)F)nc2n1 | 4
86 | CC(C)NC(=O)C1CN(Cc2ccc(F)cc2)CC12CCOCC2 (centres undefined) | -23.5
87 | CCN1CCCC(CNC(=O)CCc2ccc(OC)c(F)c2)C1 (centres undefined) | -71.6
88 | CC(C)N1[C@H](CN2CCCC2)C[C@@H]2CN(Cc3cnn(C)c3)CC[C@@H]21 | -20.1
89 | COc1cc2c(cc1CNC(=O)C(C)n1ccnc1C(C)C)CCC2 (centres undefined) | 60.2
90 | O=C1CC2(CCN(CC3CCOC3)CC2)c2ccccc2N1CC1CC1 (centres undefined) | 12.4
91 | COCCNC(=O)C1(Cc2ccccc2-c2ccncc2)CCOCC1 | -10.1
92 | COc1ccccc1C1(CNc2cn[nH]c(=O)c2Cl)CCOCC1 | -28.1
93 | O=C(c1ccsc1)N1CCc2ncc(Cn3cncn3)n2CC1 | -17.9
94 | c1ccc(CN2CCC3(COCc4cnc(NCC5CC5)nc43)C2)cc1 (centres undefined) | 50.2
95 | Cc1cnccc1-c1cnn(CCNC(=O)c2ccccn2)c1C1CC1 | 40.2
96 | CC(C)c1noc(CCC(=O)N2CCSCC2)n1 | -159
97 | CN(Cc1ccccc1)CC1CC2(CO1)CN(c1nncs1)C2 (centres undefined) | -0.698
98 | CC(C)(C)NS(=O)(=O)c1ccccc1CNCc1cccc(O)c1 | 56.9
99 | COc1ccccc1CN1CCCCC1c1n[nH]cc1-c1cc(C)no1 (centres undefined) | 66.4
100 | CCC(Nc1nc(C)nc2onc(C)c12)c1nc(C)c(C)s1 (centres undefined) | -38.1
101 | O=C(CN1CCc2sccc2C1)Nc1ccnc2ccnn12 | -83.1
102 | COc1ccc(CNCC2CNc3cc(C)nn3C2)cn1 (centres undefined) | -171
103 | COc1ccc(CNc2c(N3CCN(C(C)=O)CC3)c(=O)c2=O)cc1 | -16.8
104 | CCN(Cc1cnn(C)c1)C[C@H]1CC[C@@H](Cc2ccc(OC)nc2)O1 | 4.73
